This is an account of results in PubChem BioAssay (NCI).

Some test systems named below: NCI-H23 lung; NCI-H226 lung; NCI-H322M lung; HOP-62 NSCLC; NCI-H460 lung; HOP-92 NSCLC; NCI-H522 lung; A549/ATCC NSCLC; 786-0 renal; COLO 205 colon; DU-145 prostate; K-562 leukemia; MALME-3M melanoma; MDA-MB-231 breast; RXF 393 renal; SF-268 CNS; SF-295 CNS; SF-539 CNS; UACC-257 melanoma; M14 melanoma.
Common to all, as to experiment: NCI-60 one-dose screen, 48 h (100 = growth as untreated, 0 = no growth, -100 = all killed)
Common to all, as to conditions: 10 µM unless noted

About 83,000 compounds went through this panel and 20% of them were active in at least one assay; those are over-represented in the sample as a whole.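 Assay: single dose, 48 h. Readout: percent growth (0 = no net growth; negative = cell death). Active: <10.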 Unmarked numbers belong to inactive results. Activity calls are given as the source filed them.

As to `Cc1ccc(S(=O)(=O)NC(=O)n2cc(-c3ccncc3)c(-c3ccc(Cl)c(O)c3)n2)cc1`, the growth was 108% in the test with NCI-H23 lung; 98.6% in the test on NCI-H226 lung; 111% in the test on NCI-H322M lung; 116% in the test with HOP-62 NSCLC; 111% with NCI-H460 lung; 99% in the test with HOP-92 NSCLC. Besides, the growth in the test with NCI-H522 lung is 91.3%; with A549/ATCC NSCLC, 99.6%; with 786-0 renal it was 95.4%; in the test on COLO 205 colon, 113%; with DU-145 prostate it was 132%; in the test on K-562 leukemia, 98.9%. Besides, the growth was 65% in the test on MALME-3M melanoma; 89.8% with MDA-MB-231 breast; 114% in the test on RXF 393 renal; 117% with SF-268 CNS; 109% in the test on SF-295 CNS; 92.1% in the test with SF-539 CNS. Besides, the growth in the test on UACC-257 melanoma was 99.4%; in the test on M14 melanoma, 51.2%.
Consider `CN(C)c1oc(C2OC2c2ccccc2)nc1C#N` (stereo not given), for which the growth was 95.2% in the test with NCI-H23 lung; 80.7% in the test with NCI-H226 lung; 81.6% with NCI-H322M lung; 75.6% in the test with HOP-62 NSCLC; 109% with NCI-H460 lung; 79% in the test with HOP-92 NSCLC. Further, the growth with NCI-H522 lung is 87.7%; with A549/ATCC NSCLC, 90.8%; in the test with 786-0 renal it was 102%; in the test on COLO 205 colon, 94.5%; in the test with DU-145 prostate it was 107%; in the test with K-562 leukemia, 106%. Moreover, the growth in the test on MALME-3M melanoma was 95.9%; in the test on MDA-MB-231 breast, 87.3%; with RXF 393 renal, 86.7%; in the test on SF-268 CNS it was 95.7%; in the test with SF-295 CNS, 98.8%; in the test with SF-539 CNS, 104%. Besides, the growth in the test with UACC-257 melanoma was 83%; with M14 melanoma, 104%.
In the case of `CCOC(=O)c1ccc2c(c1)nc(-c1ccc(OCc3ccccc3)c(OC)c1)n2-c1cc(C(C)(C)C)[nH]n1`, the growth in the test on NCI-H23 lung is 88.1%; with NCI-H226 lung, 91.6%; in the test with NCI-H322M lung, 92.8%; with HOP-62 NSCLC, 91.4%; in the test with NCI-H460 lung, 74.9%; with HOP-92 NSCLC it was 93.5%. In addition, the growth with NCI-H522 lung is 67.8%; with A549/ATCC NSCLC it was 59.3%; with 786-0 renal, 98.7%; in the test with COLO 205 colon, 67.4%; in the test on DU-145 prostate, 89.9%; in the test with K-562 leukemia, 55.4%. In addition, the growth in the test on MALME-3M melanoma was 99.2%; with MDA-MB-231 breast it was 109%; in the test on RXF 393 renal it was 83.6%; with SF-268 CNS, 88.1%; in the test on SF-295 CNS, 35.8%; in the test on SF-539 CNS, 88.2%. Also, the growth in the test with UACC-257 melanoma is 101%; with M14 melanoma, 95.4%.
Consider `CNc1ccc(Br)c2c1C(=O)c1ccccc1C2=O`, for which the growth was 98.3% in the test on NCI-H23 lung; 104% in the test on NCI-H226 lung; 110% in the test with NCI-H322M lung; 107% in the test with HOP-62 NSCLC; 105% with NCI-H460 lung; 80.6% in the test with HOP-92 NSCLC. Besides, the growth was 98% in the test with NCI-H522 lung; 110% in the test with A549/ATCC NSCLC; 96.7% in the test with 786-0 renal; 132% in the test with COLO 205 colon; 121% with DU-145 prostate; 94.9% in the test with K-562 leukemia. Moreover, the growth in the test with MALME-3M melanoma is 117%; in the test with MDA-MB-231 breast, 103%; with RXF 393 renal it was 122%; in the test with SF-268 CNS, 115%; in the test with SF-295 CNS it was 110%; in the test on SF-539 CNS, 103%. Besides, the growth is 121% in the test with UACC-257 melanoma and 118% in the test with M14 melanoma.
For the compound `CN1CCN(Cc2ccc(NC(=O)c3cncc(C#Cc4cnc(N)c5ccncc45)c3)cc2C(F)(F)F)CC1`, the growth was 15.4% in the test with NCI-H23 lung; -12.8% (active) in the test with NCI-H226 lung; 20.4% in the test on NCI-H322M lung; 9.44% (active) in the test with HOP-62 NSCLC; 8.86% (active) in the test on NCI-H460 lung; -22.5% (active) in the test on HOP-92 NSCLC. Moreover, the growth in the test with NCI-H522 lung was 24.4%; in the test on A549/ATCC NSCLC it was 26.4%; in the test with 786-0 renal it was 35.3%; with COLO 205 colon, -16.1% (active); in the test on DU-145 prostate, 22.2%; in the test with K-562 leukemia it was -16.8% (active). In addition, the growth with MALME-3M melanoma is -44.5% (active); with MDA-MB-231 breast, -33.7% (active); in the test with RXF 393 renal, -30.1% (active); in the test on SF-268 CNS, 24.5%; in the test with SF-295 CNS it was 20.8%; in the test on SF-539 CNS it was -20.6% (active). The growth is 23.8% with UACC-257 melanoma and 2.43% (active) in the test on M14 melanoma.
As for `O=C1C2(c3ccccc3)C(c3ccccc3)=C(c3ccccc3)C1(c1ccccc1)C1CC=CC12` (stereo not given), the growth was 75.9% in the test with NCI-H23 lung; 74% with NCI-H226 lung; 84.7% in the test with NCI-H322M lung; 102% with HOP-62 NSCLC; 84.4% in the test on NCI-H460 lung; 1.51% (active) in the test on HOP-92 NSCLC. The growth in the test on NCI-H522 lung is 71.3%; in the test on A549/ATCC NSCLC it was 78.3%; in the test on 786-0 renal, 85.9%; with COLO 205 colon it was 112%; in the test with DU-145 prostate, 101%; in the test with K-562 leukemia, 69.3%. Also, the growth was 82.9% in the test on MALME-3M melanoma; 70.7% in the test with MDA-MB-231 breast; 84.6% in the test with RXF 393 renal; 91.1% in the test with SF-268 CNS; 68.1% in the test with SF-295 CNS; 89.3% with SF-539 CNS. In addition, the growth in the test on UACC-257 melanoma was 78.4%; in the test on M14 melanoma it was 95.4%.
Consider `COc1ccc2c(c1)cn1c3ccc(OC)cc3[nH]c(=O)c21`, for which the growth with NCI-H23 lung is 33.3%; in the test on NCI-H226 lung, 5.93% (active); in the test with NCI-H322M lung, -45.3% (active); in the test with HOP-62 NSCLC it was 5.85% (active); in the test with NCI-H460 lung, -51% (active); with HOP-92 NSCLC, 28.4%. For the same compound, the growth was -44.9% (active) in the test with NCI-H522 lung; -57% (active) with A549/ATCC NSCLC; -88.3% (active) with 786-0 renal; -61.3% (active) in the test with COLO 205 colon; -87.1% (active) in the test on DU-145 prostate; -28.1% (active) in the test with K-562 leukemia. Also, the growth with MALME-3M melanoma was 42.1%; with MDA-MB-231 breast, -86.9% (active); in the test on RXF 393 renal, -82.2% (active); in the test with SF-268 CNS, -14% (active); with SF-295 CNS it was -84.9% (active); with SF-539 CNS, -84.9% (active). Besides, the growth in the test with UACC-257 melanoma was 54.7%; with M14 melanoma, -65.1% (active).
